Our source for the growth values is PubChem BioAssay (NCI).

SMILES strings stand for the structures. Compounds without any hit were thinned out: in the full panel of roughly 83,000, 20% have a hit.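 Cell lines were cultured in 96-well plates, exposed to a single compound concentration, and assessed for percent growth 48 hours later.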 The source made the active and inactive calls. Rule for the calls: active = growth percent below 10; inactive = the rest.

For the experiment, the system named is HL-60(TB) leukemia. Nature of the experiment: NCI-60 one-dose screen, 48 h (100 = growth as untreated, 0 = no growth, -100 = all killed). Particulars: 10 µM unless noted.
Turning to `Cc1cc(NC(=O)c2cnc(N3CCN(CCOCCOCCOCCOCCC(=O)N[C@H](C(=O)N4C[C@H](O)C[C@H]4C(=O)N[C@@H](C)c4ccc(-c5scnc5C)cc4)C(C)(C)C)CC3)cn2)c2ncccc2c1`, the growth is -21.1% (active).
On to `CN(Cc1cccc(C(F)(F)F)c1)C(=O)[C@@H](CC(=O)N1CCC(N2CCCCC2)CC1)N1C(=O)[C@@H](N2C(=O)OC[C@@H]2c2ccccc2)[C@H]1/C=C/c1ccccc1`, for which the growth was 70.1% (inactive).
The same measure for `N#CC1=C(N)Oc2c(ccc3ccccc23)C1c1cccs1` (stereo unspecified): -29.6% (active).
With `O=[N+]([O-])c1cc2c(cc1Br)C1C(C3C2C(Cl)(Cl)C(Cl)=C(Cl)C3(Cl)Cl)C(Cl)(Cl)C(Cl)=C(Cl)C1(Cl)Cl` (stereo unspecified), the growth is 110% (inactive).
The same measure for `c1ccc(CN2COc3c(ccc4c3OCN(Cc3ccccc3)C4)C2)cc1`: -19% (active); for `CCCC[N+]1(C)CCN=C1Cc1ccccc1` (stereo unspecified): 88.9% (inactive).
